# Assay results from the supplement of paper PMC11417369.
# ± gives the standard deviation of the averaged measurements. The full ranking holds about 25,000 sequences; the median of “ln(normalized median fluorescence intensity)” is about 8.9, and the highest 2% start at about 10. Only a selection was taken, and the highest values are over-represented in it overall.
# Tested on: PfAP2-LT AP2 domain (GST-tagged)
# Experiment: gcPBM binding intensity (ln(normalized median fluorescence intensity)); higher = stronger DNA binding
# Method in brief: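 DNA-binding domains from P. falciparum, fused to GST and produced in E. coli, were put on an Agilent 4 × 180k double-stranded probe array for 1 h in 1× PBS holding 1% milk, 0.2 mg/ml BSA, 0.5% salmon testes DNA and 0.03% Triton X-100. Probes were primer-extended, 36 bp long and drawn from intergenic genomic regions, with negative controls included. After Alexa488 anti-GST antibody detection and a 488 nm scan, binding intensity was set as the highest Masliner-normalised natural-log median intensity across replicate spots of either probe orientation.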
row,Sequence,gcPBM binding intensity (ln)
1,TTTAATCATATGTTATATAATAAGCCCCCCCCCCAA [CACACA_negctrl_site486],10.2 ± 0.17
2,AAAGGTATATATGTGTGTACATATATATATATATAT [XGTACX_site5629],9.955 ± 0.0071
3,TATATATATATATATACACACATACAGATATATATT [CACACA_site4629],9.5 ± 0.38
4,ATAAGGATCAGACACAAACACACATATATATATATA [CACACA_site558],10.1 ± 0.13
5,TTTTTTAAAATATGGACACACATATATATATCTGTA [CACACA_site5535],8.88 ± 0.38
6,TGCAACAAAATAAACACACACACACTAACACAAAAA [CACACA_site7567],9.98 ± 0.33
7,ATTATGGATACATAAACACACATATATATAAAAAAA [CACACA_site4303],9.04 ± 0.43
8,CATATGTATATGACTACACACAAGGGTGTACATATA [CACACA_site1164],9.2 ± 0.38
9,TAAACACCCATATAAACACACATATAAACACCCATA [CACACA_site5382],9.4 ± 0.21
10,CAGATAAATAAACACACACACACATATATATATATA [CACACA_site9311],10.16 ± 0.078
11,AATTAAAAAAAATACACACACACATACCCATATATA [CACACA_site5767],9.85 ± 0.28
12,GTGCTAAAAGTATATGCACACACATATATATGCACA [CACACA_site8472],9.42 ± 0.31
13,AAAAAAAAAAAACACACACACAAAAAAAAATATATA [CACACA_site1105],9.85 ± 0.54
14,AAGTAAAAAAATAGCACACACACAAAAACACAGACA [CACACA_site4839],10.1
15,TGCATATACGCAAGCACACATATATATATATATATA [CACACA_site1069],10.1 ± 0.4
16,TACTTCATTCATTTTACACACATATAAACCCTTTTA [CACACA_site3229],9.15 ± 0.47
17,TATACACATAGACACACACACATACACGCACATACA [CACACA_site6908],9.99 ± 0.17
18,TAGAAGCAGAAACACACACACATACATACACATACA [CACACA_site1467],9.87 ± 0.35
19,TATTTTTCCATATGCACACACACCGTATCTAGAATA [CACACA_site6654],9.47 ± 0.37
20,ATAATTATATAAATATATATAATATATATATGAAAA [XGTACX_negctrl_site357],8.58 ± 0.58
21,ATCAGATATATATATTGTACATTTATATATAAATCA [XGTACX_site1960],8.62 ± 0.46
22,TTATGATCATTTATATGTACACATAATTTTTGTGCT [XGTACX_site5568],9.03 ± 0.44

row,Sequence,gcPBM binding intensity (ln)
1,TCATTTCAATACACAAGTACGTATATGGTTATATTG [XGTACX_site6021],8.82 ± 0.4
2,CAATACTATTATTATAGTACGTATAAAATTATATAT [XGTACX_site4950],8.71 ± 0.49
3,AATTTTTTTTTTTTTTTTTTTTATATATGTGTGTGT [XGTACX_negctrl_site129],9.32 ± 0.42
4,TTTTAAATATGCAGATGTACATTATAATGTTTTATT [XGTACX_site2079],8.87 ± 0.47
5,CCCCCCGTGTTATATACACACATAATCAAATAAAAT [CACACA_site4111],11.1 ± 0.44
6,TACATACACAGACACACACACATATATATATATATA [CACACA_site3557],10.1 ± 0.19
7,TATAAAATACTGTATCGATGGGGGAGGGCGCAGGGG [TGCATGCA_negctrl_site250],10.4 ± 0.16
8,TAAAAAAAAACATGATGTACATAAAATTTTTTACTT [XGTACX_site7056],8.59 ± 0.47
9,AAATATAATAAAATGACACACGCATATATATATATA [CACACA_site8900],9.775 ± 0.064
10,CGCGCACACGGACACACACACACACGGATATAAATA [CACACA_site7102],10 ± 0.4
11,ACATCAAGCAGACACACACACACACGCACACGCACA [CACACA_site6309],10.4 ± 0.17
12,TACAGACATACATACACACATACATATATATATATA [CACACA_site1940],9.82 ± 0.34
13,AAAAAAAAAAAAGAAACACACATATATATATATATA [CACACA_site140],9.9 ± 0.071
14,AATATAATGTAATATACACACATATATTTCTCTTTT [CACACA_site5451],8.95 ± 0.45
15,AAATAACACATATATACACACATATAAATATAATAT [CACACA_site2692],9.29 ± 0.34
16,GTTTAAAATCTTTGCACACATATAAATAAATATATT [CACACA_site2555],8.9 ± 0.41
17,AAAAATATTTTGGTTTGTACATATATTTTTACAATA [XGTACX_site8691],8.61 ± 0.34
18,TAATTATGCCAACACACACACACACCCAACTAAAAA [CACACA_site8823],9.965 ± 0.092
19,GTTCATAAATTAAACACACACACACCCCTGGATACC [CACACA_site3331],10.13 ± 0.085
20,AAAAAAAAAAAAAAAAAAAAATATATATATATATAT [GTGCAC_negctrl_site426],9.67 ± 0.085
21,TATATATATATATATACACACACACCCATATATATA [CACACA_site8812],9.85 ± 0.18
22,AGGATACACAGACACACACACATATATATATATATA [CACACA_site907],10.47 ± 0.064
